The source made the active and inactive calls.
How the values were obtained:
[1] = molecular target: Albumin (Bos taurus) (UniProt P02769); assay: compounds binding labelled BSA control protein – biochemical, small-molecule microarray, Alexa647 label, 635/667 nm fluorescence, artefact control for SMM control protein annotation, profiling panel (AID 1118); conditions: BSA-A647 binding, fluorescence 635 nm, higher = more signal;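 note: score merges 667 nm emission intensity and signal-to-noise per printed compound spot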
Sequence of Albumin (Bos taurus) (P02769 whole entry, looked up): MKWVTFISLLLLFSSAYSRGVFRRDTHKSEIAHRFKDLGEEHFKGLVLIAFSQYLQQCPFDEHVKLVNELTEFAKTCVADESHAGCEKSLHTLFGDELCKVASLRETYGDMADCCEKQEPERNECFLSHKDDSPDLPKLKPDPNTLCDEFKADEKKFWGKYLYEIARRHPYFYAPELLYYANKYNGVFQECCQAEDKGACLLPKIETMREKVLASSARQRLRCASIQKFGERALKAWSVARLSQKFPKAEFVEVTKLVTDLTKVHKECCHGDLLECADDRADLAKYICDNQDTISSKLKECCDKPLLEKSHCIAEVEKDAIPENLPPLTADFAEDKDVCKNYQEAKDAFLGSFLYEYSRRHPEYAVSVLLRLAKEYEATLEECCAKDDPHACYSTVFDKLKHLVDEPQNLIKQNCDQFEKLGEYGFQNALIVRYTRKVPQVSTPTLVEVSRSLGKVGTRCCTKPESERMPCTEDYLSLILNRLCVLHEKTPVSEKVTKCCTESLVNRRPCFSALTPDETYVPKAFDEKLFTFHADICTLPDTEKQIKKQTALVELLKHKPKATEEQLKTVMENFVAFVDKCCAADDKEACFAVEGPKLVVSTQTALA

[2] = probe aXIP binding to arrayed compounds – biochemical, NeuroSMM set, 635/667 nm fluorescence, primary screen (AID 1119); conditions: small-molecule microarray, higher = more signal, called active from +8 up or from −8 down;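 note: probe is the protein aXip251-270 applied at 1 µg/mL to compound-printed slides; binding of probe to printed compounds measured as 667 nm fluorescence plus signal to noise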
[3] = probe aNOTCH3 binding on compound microarray – biochemical, small-molecule microarray, 635/667 nm fluorescence, primary screen (AID 1120); conditions: higher = more signal;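 note: probe is a biotin-tagged antibody raised against NOTCH3 rather than NOTCH3 protein; score merges spot fluorescence near 667 nm with spot signal to noise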
[4] = probe aNOTCH2 binding on compound microarray – biochemical, small-molecule microarray, 635/667 nm fluorescence, primary screen (AID 1121); conditions: higher = more signal;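 note: score merges feature fluorescence read at 667 nm with its signal to noise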
[5] = molecular target: Carbonic anhydrase 2 (Homo sapiens) (UniProt P00918); assay: compounds binding carbonic anhydrase 2 – biochemical, small-molecule microarray, Alexa647-labelled CAII, profiling panel (AID 1122); conditions: CAII-A647 binding fluorescence, higher = more signal
[6] = COS7 lysate on small-molecule microarray, probe aHis, 635 nm (AID 1123); conditions: COS7 cell lysate, fluorescence, higher = more signal;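 note: z-score combines 667nm fluorescence intensity with signal-to-noise per printed compound spot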
[7] = probe aLAP1 signal on lysate-treated microarray – cell lysate, small-molecule microarray, COS7 lysate, primary screen (AID 1124); conditions: probe aLAP1, fluorescence, higher = more signal;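 note: lysate comes from COS7 cells expressing LAP1 and is applied at 0.3 µg/mL; score merges spot fluorescence near 667 nm with signal-to-noise over triplicate slides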
[8] = test system: Sam68 (KHDRBS1); assay: compounds binding KHDRBS1 protein – biochemical, small-molecule microarray, 635 nm fluorescence, primary screen (AID 1125); conditions: higher = more signal;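 note: score merges 667 nm channel intensity with signal to noise over triplicate slides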
[9] = test system: Chordin-like protein 2 (CHRDL2); assay: compounds binding chordin-like 2 – biochemical, small-molecule microarray, 635 nm fluorescence, primary screen (AID 1126); conditions: fluorescence 635 nm, higher = more signal;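 note: printed compound slides probed with Chrdl2 protein at 4 µg/mL for 1 h at 4 C; score merges 667 nm emission intensity with signal to noise over three replicate slides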
[10] = molecular target: Concanavalin-A (Canavalia ensiformis) (UniProt P02866); assay: compounds binding concanavalin A lectin – biochemical, small-molecule microarray, Alexa647 label, 635 nm, artefact control for SMM control protein annotation, primary screen (AID 1127); conditions: ConA-A647 binding fluorescence, higher = more signal;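 note: z combines 667 nm emission intensity with signal-to-noise across three replicate slides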
Sequence of Concanavalin-A (Canavalia ensiformis) (P02866 whole entry, looked up): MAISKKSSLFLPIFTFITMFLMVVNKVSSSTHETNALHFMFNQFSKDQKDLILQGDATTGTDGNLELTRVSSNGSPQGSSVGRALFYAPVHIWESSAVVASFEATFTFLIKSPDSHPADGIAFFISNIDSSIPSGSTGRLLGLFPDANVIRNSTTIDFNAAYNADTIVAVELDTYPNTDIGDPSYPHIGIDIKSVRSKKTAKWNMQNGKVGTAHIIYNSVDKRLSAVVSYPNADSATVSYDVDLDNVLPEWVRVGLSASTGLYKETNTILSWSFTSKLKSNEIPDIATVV

[11] = compounds binding Alexa647 anti-His antibody – biochemical, small-molecule microarray, 635 nm fluorescence, artefact control for SMM control protein annotation, primary screen (AID 1128); conditions: higher = more signal;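 note: score merges feature fluorescence with signal-to-noise for each printed compound spot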
[12] = test system: Human papillomavirus type 1a E7 protein (residues 1-88); assay: HPV1a E7 small-molecule binders, primary screen, biochemical, small-molecule microarray, residues 1-88, 635 nm (AID 1129); conditions: small-molecule microarray binding, fluorescence 635 nm; higher = more signal
[13] = molecular target: Focal adhesion kinase 1 (Homo sapiens) (UniProt Q05397); assay: PTK2 protein binding on printed compound slides – biochemical, small-molecule microarray, 635/667 nm fluorescence, BSA, DTT, primary screen (AID 1130); conditions: 635 nm fluorescence, higher = more signal;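 note: composite of spot emission at 667 nm and signal to noise over triplicate slides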
Sequence of Focal adhesion kinase 1 (Homo sapiens) (Q05397 whole entry, looked up): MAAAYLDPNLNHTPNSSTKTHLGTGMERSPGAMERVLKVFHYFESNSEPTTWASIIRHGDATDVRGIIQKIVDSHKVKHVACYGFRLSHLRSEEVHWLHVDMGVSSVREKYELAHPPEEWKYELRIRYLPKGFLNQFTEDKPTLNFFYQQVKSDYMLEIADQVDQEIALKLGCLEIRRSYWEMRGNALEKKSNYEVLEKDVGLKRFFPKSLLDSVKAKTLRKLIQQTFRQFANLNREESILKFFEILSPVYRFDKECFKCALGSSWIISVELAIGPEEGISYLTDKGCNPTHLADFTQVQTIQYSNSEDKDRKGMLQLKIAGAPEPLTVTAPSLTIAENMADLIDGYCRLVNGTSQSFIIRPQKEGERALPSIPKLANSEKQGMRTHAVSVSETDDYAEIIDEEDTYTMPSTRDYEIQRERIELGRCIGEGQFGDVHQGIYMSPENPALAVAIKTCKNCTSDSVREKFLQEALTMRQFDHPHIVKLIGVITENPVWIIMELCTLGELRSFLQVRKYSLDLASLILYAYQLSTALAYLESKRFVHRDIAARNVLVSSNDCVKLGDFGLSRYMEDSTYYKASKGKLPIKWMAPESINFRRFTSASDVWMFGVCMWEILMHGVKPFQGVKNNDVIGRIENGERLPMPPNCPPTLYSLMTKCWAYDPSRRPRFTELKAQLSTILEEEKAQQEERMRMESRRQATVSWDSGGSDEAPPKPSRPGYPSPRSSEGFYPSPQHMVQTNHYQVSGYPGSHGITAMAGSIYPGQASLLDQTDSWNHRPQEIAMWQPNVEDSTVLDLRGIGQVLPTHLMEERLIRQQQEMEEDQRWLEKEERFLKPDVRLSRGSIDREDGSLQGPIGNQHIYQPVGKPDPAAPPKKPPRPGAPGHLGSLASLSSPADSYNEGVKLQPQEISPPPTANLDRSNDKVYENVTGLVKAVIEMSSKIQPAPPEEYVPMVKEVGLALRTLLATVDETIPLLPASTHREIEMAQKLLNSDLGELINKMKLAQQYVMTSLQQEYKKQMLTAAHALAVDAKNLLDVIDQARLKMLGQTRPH

[14] = test system: Fibrinogen (Alexa647-labelled); assay: Alexa647-fibrinogen binding to printed small molecules – biochemical, small-molecule microarray, 635/667 nm fluorescence, artefact control for SMM control-protein annotation, profiling panel (AID 1131); conditions: fibrinogen-A647 binding fluorescence, higher = more signal;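 note: z-score merges 667 nm fluorescence with per-spot signal-to-noise over triplicate slides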
[15] = molecular target: Follistatin (Homo sapiens) (UniProt P19883); assay: FST protein binding to printed compounds – biochemical, small-molecule microarray, 635/667 nm fluorescence, primary screen (AID 1132); conditions: 635 nm fluorescence, higher = more signal
Sequence of Follistatin (Homo sapiens) (P19883 whole entry, looked up): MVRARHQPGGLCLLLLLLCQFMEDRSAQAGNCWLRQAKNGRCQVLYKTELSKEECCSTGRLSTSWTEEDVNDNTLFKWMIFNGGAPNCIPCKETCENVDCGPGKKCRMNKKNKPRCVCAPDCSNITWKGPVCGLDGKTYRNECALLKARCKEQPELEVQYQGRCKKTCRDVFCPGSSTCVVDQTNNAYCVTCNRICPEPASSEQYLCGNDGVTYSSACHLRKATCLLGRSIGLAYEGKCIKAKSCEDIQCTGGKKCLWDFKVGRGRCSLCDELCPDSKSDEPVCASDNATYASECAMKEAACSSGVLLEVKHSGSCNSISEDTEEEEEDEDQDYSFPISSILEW

[16] = molecular target: Fibroblast growth factor 2 (Homo sapiens) (UniProt P09038); assay: basic fibroblast growth factor binding to printed compounds – biochemical, small-molecule microarray, 635/667 nm fluorescence, primary screen (AID 1133); conditions: FGF2, fluorescence 635/667, higher = more signal
Sequence of Fibroblast growth factor 2 (Homo sapiens) (P09038 whole entry, looked up): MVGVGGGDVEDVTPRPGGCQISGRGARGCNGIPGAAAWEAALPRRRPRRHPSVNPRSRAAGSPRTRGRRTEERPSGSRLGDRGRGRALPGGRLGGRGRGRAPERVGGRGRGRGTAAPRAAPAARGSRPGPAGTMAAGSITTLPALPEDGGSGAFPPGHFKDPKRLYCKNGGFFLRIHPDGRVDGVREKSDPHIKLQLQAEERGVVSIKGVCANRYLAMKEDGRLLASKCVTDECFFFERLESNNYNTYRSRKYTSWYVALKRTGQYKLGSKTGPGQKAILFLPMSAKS

[17] = JC-1 mitochondrial potential readout, lung cancer cells – cell-based, A549, JC-1 fluorescence, basal, 24 h, 100 nL, profiling panel (AID 1138); conditions: higher = more signal;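 note: A549 lung adenocarcinoma cells under basal conditions with no added stimulus; test concentration not given here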
[18] = test system: Lefty1; assay: Lefty1 protein binding to printed compounds – biochemical, small-molecule microarray, 635/667 nm fluorescence, primary screen (AID 1139); conditions: fluorescence 635/667, higher = more signal
[19] = test system: wheat germ agglutinin (Triticum aestivum), Alexa647-labelled; assay: Alexa647-WGA lectin binding to printed small molecules – biochemical, small-molecule microarray, 635/667 nm fluorescence, artefact control for SMM control-protein annotation, profiling panel (AID 1140); conditions: WGA-A647 binding, 635 nm fluorescence, higher = more signal;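 note: score merges 667 nm feature emission with signal to noise over triplicate slides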
[20] = molecular target: Luciferin 4-monooxygenase (Photinus pyralis) (UniProt P08659); assay: inhibition of purified Photinus pyralis luciferase – biochemical, luminescence, purified enzyme, 2006 set, primary screen (AID 1141); conditions: purified firefly luciferase, SteadyGlo luminescence, 30 min; higher = more signal, called active from +8 up or from −8 down;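 note: cell-free assay with purified firefly luciferase at 100 ng per well in PBS; test concentration not given here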
Sequence of Luciferin 4-monooxygenase (Photinus pyralis) (P08659 whole entry, looked up): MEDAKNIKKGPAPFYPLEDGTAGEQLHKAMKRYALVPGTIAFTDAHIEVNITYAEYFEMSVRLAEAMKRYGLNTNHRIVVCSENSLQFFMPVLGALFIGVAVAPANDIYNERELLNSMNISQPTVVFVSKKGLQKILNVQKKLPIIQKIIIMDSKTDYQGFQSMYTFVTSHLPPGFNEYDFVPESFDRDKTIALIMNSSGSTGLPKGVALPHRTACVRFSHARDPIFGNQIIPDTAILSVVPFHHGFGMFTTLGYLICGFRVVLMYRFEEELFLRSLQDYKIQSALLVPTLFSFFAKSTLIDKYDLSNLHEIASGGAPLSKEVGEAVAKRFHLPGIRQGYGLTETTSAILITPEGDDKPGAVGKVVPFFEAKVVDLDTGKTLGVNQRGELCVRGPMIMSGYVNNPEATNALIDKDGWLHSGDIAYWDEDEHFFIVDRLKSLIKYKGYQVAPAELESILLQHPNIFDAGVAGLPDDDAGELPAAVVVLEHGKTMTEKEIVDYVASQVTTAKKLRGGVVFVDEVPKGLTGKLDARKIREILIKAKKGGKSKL

Compound	composite z-score [1]	composite Z-score [2]	composite z-score [3]	composite z-score [4]	composite z-score [5]	composite z-score [6]	composite z-score [7]	composite z-score [8]	composite z-score [9]	composite z-score [10]	composite z-score [11]	composite z-score [12]	composite z-score [13]	composite z-score [14]	composite z-score [15]	composite z-score [16]	z-score [17]	composite z-score [18]	composite z-score [19]	z-score [20]
[N-]=[N+]=Nc1ccccc1[C@H]1OC(c2ccc(OCCCO)cc2)=N[C@@]1(CCS(=O)(=O)c1ccccc1)C(=O)NCCN1CCOCC1	0.189	-0.363 (inactive)	0.189	0.069	0.449	1.72	0.503	1.31	0.577	0.923	1.51	1.26	0.56	0.938	1.34	0.471	0.162	0.619	0.821	-6.93 (inactive)
COc1cccc(/C=C/C=O)c1	0.865	-0.245 (inactive)	0.147	0.142	-0.124	0.155	-0.12	-0.146	0.552	-0.52	0.0592	0.203	-0.0159	-1.77	0.261	0.316	1.47	-0.0262	0.205	-1.36 (inactive)
O=C1C2C=CC(C(O)c3ccc(F)cc3)N(n3cnnc3)C2C(=O)N1Cc1ccccc1 (stereo not given)	-0.224	0.878 (inactive)	0.0065	-0.14	0.561	0.747	-0.138	-0.256	-0.62	-0.129	-0.782	-0.657	-0.284	-0.48	-0.524	-0.529	-1.3	-0.881	-0.271	1.24 (inactive)
C=CCNC(=O)[C@H]1[C@@H]2C(=O)O[C@@H](c3ccccc3)[C@@H](c3ccccc3)N2[C@@H](c2ccc(O)cc2)[C@]12C(=O)Nc1ccc(C#CC3(O)CCCCCC3)cc12	0.201	-0.005 (inactive)	0.0961	-0.0695	0.714	2.11	0.355	1.1	0.215	0.556	2.76	0.277	0.201	0.481	1.16	0.267	-1.22	-0.15	0.0932	0.452 (inactive)
C=CCOC(=O)[C@H]1[C@@H]2C(=O)O[C@@H](c3ccccc3)[C@@H](c3ccccc3)N2[C@@H](c2ccc(OCCOC(=O)[C@@H]3C[C@@H]4C(=O)N[C@@H](CCCCNC(C)=O)C(=O)N4[C@@H]3c3ccc(O)cc3)cc2)[C@]12C(=O)Nc1ccc(I)cc12	-0.689	1.53 (inactive)	0.108	0.0083	0.631	1.69	0.719	1.29	1.01	0.764	1.66	1.21	0.736	0.468	1.32	1.49	-1.38	0.752	0.0621	-0.875 (inactive)
COCCCNC(=O)[C@]1(CCS(=O)(=O)c2ccccc2)N=C(c2ccc(OCCCO)cc2)O[C@@H]1c1ccccc1CN=[N+]=[N-]	1.05	0.0933 (inactive)	0.271	0.228	0.735	2.79	0.295	1.3	-0.79	1.24	3.31	1.25	1.44	0.986	1.32	0.803	0.705	0.144	1.45	-0.842 (inactive)
CN1C(=O)C2C=CC(C(O)c3ccccn3)N(N(c3ccccc3)c3ccccc3)C2C1=O (stereo not given)	0.206	1.31 (inactive)	-0.004	-0.0166	0.822	-0.123	1.04	-0.349	0.227	0.291	0.375	0.669	0.0673	0.66	0.82	0.397	0.613	0.0714	0.747	-0.009 (inactive)
COC(=O)c1c2oc(c1C(=O)OC)C(=O)N(C)Cc1cn(nn1)C[C@H](Cc1ccccc1)NC(=O)N[C@H](CO)CC2	-0.56	-0.2 (inactive)	-0.155	-0.18	-0.41	-0.69	-0.161	-0.947	-0.516	-1.17	-0.0688	-1.52	-0.27	-1.15	-0.0414	-0.438	-0.209	0.244	-0.272	0.247 (inactive)
COC(=O)[C@@]1(Cc2ccc(F)cc2)[C@H]2c3cc(C(=O)N4CCCC4)n(CCc4ccc(O)c(O)c4)c3C[C@H]2CN1C(=O)c1ccccc1	0.601	0.41 (inactive)	1.26	0.89	0.83	1.83	0.543	-1.03	-0.113	-0.697	-0.371	-0.253	0.842	-2.54	-0.411	-0.751	-0.692	-0.49	-0.312	-7.51 (inactive)
C=CCC(OC(C)=O)[C@@H]1[C@@H](N(Cc2cc3ccccc3o2)C(=O)c2ccc(-c3ccccc3)cc2)c2cc(OCCCO)ccc2N1C(=O)c1ccc2ccccc2c1 (stereo not given in full)	0.0005	0.142 (inactive)	-0.154	-0.106	-0.105	0.612	0.0944	0.095	0.0295	-0.0066	0.0895	0.0833	-0.394	0.394	0.874	-0.198	1.26	0.795	0.196	-0.455 (inactive)

From PubChem BioAssay
